For test [1], the target named is human Mitogen-Activated Protein Kinase 1 (MAPK 1), MAPK1 (gene 5594) (UniProt P28482). In words: NVS_ENZ_hMAPK1: NovaScreen (NVS) Enzymatic Assay for human Mitogen-Activated Protein Kinase 1 (MAPK 1) (AID 2283175). The gist of the method:
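Cell-free recombinant human MAPK1 enzymatic assay, fluorescence/electrophoretic mobility shift read at 1 h; loss of signal vs DMSO. Primary screen in duplicate at 25 uM; actives (e.g. ≥30% inhibition) run as concentration-response up to 50 uM.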

Test [2] concerns the target Mitogen-activated protein kinase 3 (Homo sapiens) (UniProt P27361). As to the kind of experiment: NVS_ENZ_hMAPK3: NovaScreen (NVS) Enzymatic Assay for human Mitogen-Activated Protein Kinase 3 (MAPK 3) (AID 2283177). The gist of the method: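 Cell-free enzymatic assay with recombinant protein and specific substrate; fluorescence and electrophoretic mobility shift read-out 1 h after dosing. Primary screen duplicate at 25 uM; actives then run in concentration-response up to 50 uM, loss of signal versus DMSO.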

For test [3], the target named is human MAP Kinase-Activated Protein Kinase 2 (MAPKAPK2), MAPKAPK2 (gene 9261) (UniProt P49137). In words: NVS_ENZ_hMAPKAPK2: NovaScreen (NVS) Enzymatic Assay for human MAP Kinase-Activated Protein Kinase 2 (MAPKAPK2) (AID 2283178). In short, it runs like this:
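Cell-free recombinant human MAPKAPK2 activity measured by fluorescence with electrophoretic mobility shift separation of substrate and product, 1 hr after dosing. Loss of signal versus DMSO; primary screen at 25 uM, concentration-response up to 50 uM.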

The target in test [4] is human MET Proto-Oncogene, Receptor Tyrosine Kinase (MET), MET (gene 4233) (UniProt P08581). As to the kind of experiment: NVS_ENZ_hMet: NovaScreen (NVS) Enzymatic Assay for human MET Proto-Oncogene, Receptor Tyrosine Kinase (MET) (AID 2283180). In short, it runs like this:
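Cell-free MET kinase assay using recombinant protein and fluorescent substrate, with mobility-shift separation; read 1 h after dosing. Primary duplicate at 25 uM; actives in singleton concentration-response to 50 uM maximum. Signal loss versus DMSO.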

Test [5] concerns the target human p21 Activated Kinase 4 (PAK4), PAK4 (gene 10298) (UniProt O96013). In words: NVS_ENZ_hPAK4: NovaScreen (NVS) Enzymatic Assay for human p21 Activated Kinase 4 (PAK4) (AID 2283189). The gist of the method: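 Cell-free recombinant human PAK4 activity assay; fluorescent substrate and product separated by electrophoretic mobility shift, read 1 h after dosing. Initially tested in duplicate at 25 uM, relative to DMSO baseline.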

In test [6] the target is human Phosphodiesterase 4A1 (PDE4A1), PDE4A (gene 5141) (UniProt P27815). In words: NVS_ENZ_hPDE4A1: NovaScreen (NVS) Enzymatic Assay for human Phosphodiesterase 4A1 (PDE4A1) (AID 2283191). The gist of the method: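 Cell-free recombinant human PDE4A1 with fluorescent substrate; product separated by electrophoretic mobility shift, 1 h. Screened at 25 uM, then up to 50 uM in concentration-response; loss of signal fitted against DMSO.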

Test [7] deals with cAMP-dependent protein kinase catalytic subunit alpha (Homo sapiens) (UniProt P17612). As to the kind of experiment: NVS_ENZ_hPKA: NovaScreen (NVS) Enzymatic Assay for human Protein Kinase A (PKA) (AID 2283192). In short, it runs like this:
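Recombinant human PKA with specific fluorescent substrate, product separated by electrophoretic mobility shift, read 1 h after dosing. Primary screen at 25 uM in duplicate; actives then run in concentration-response up to 50 uM, activity relative to DMSO.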

Test [8] concerns the target human Phosphodiesterase 10 (PDE10), PDE10A (gene 10846) (UniProt Q9Y233). In words: NVS_ENZ_hPDE10: NovaScreen (NVS) Enzymatic Assay for human Phosphodiesterase 10 (PDE10) (AID 2283195). The gist of the method:
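Recombinant human PDE10 with fluorescent substrate, 1 h, product separated by electrophoretic mobility shift. Loss of enzyme activity fitted against DMSO; initial screen 25 uM in duplicate, actives run to 50 uM maximum.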

In test [9] the target is human Protein Phosphatase, Mg2+/Mn2+ Dependent 1A (PPM1A), PPM1A (gene 5494) (UniProt P35813). As to the kind of experiment: NVS_ENZ_hPPM1A: NovaScreen (NVS) Enzymatic Assay for human Protein Phosphatase, Mg2+/Mn2+ Dependent 1A (PPM1A) (AID 2283198). The gist of the method: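 Cell-free recombinant PPM1A phosphatase assay with fluorescent substrate, read 1 h after dosing by electrophoretic mobility shift. Chemicals screened in duplicate at 25 uM, then in concentration-response up to 50 uM; loss of activity versus DMSO.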

Test [10] deals with human Matrix Metalloproteinase-9 (MMP9), MMP9 (gene 4318) (UniProt P14780). In words: NVS_ENZ_hMMP9: NovaScreen (NVS) Enzymatic Assay for human Matrix Metalloproteinase-9 (MMP9) (AID 2283190).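 Note: cell-free recombinant MMP9 protease activity read by fluorescent substrate signal; active means inhibition seen as loss of fluorescence signal versus DMSO.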 The gist of the method:
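Cell-free fluorescence-intensity enzyme activity assay using extracted protein, read 1 h after dosing. Loss of signal versus DMSO baseline indicates inhibition; primary screen in duplicate at 25 uM, actives followed up in concentration series.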

The target of test [11] is human Phosphoinositide 3-kinase alpha (PI3Ka), PIK3CA (gene 5290) (UniProt P42336). In words: NVS_ENZ_hPI3Ka: NovaScreen (NVS) Enzymatic Assay for human Phosphoinositide 3-kinase alpha (PI3Ka) (AID 2283196). The gist of the method: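 Enzyme activity as fluorescence after mobility-shift separation of substrate and product, 1 h reaction, recombinant human PI3Kα; concentration-response to 50 uM max for chemicals passing a 25 uM duplicate screen.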
Sequence of human Phosphoinositide 3-kinase alpha (PI3Ka), PIK3CA (gene 5290) (P42336 whole entry, looked up): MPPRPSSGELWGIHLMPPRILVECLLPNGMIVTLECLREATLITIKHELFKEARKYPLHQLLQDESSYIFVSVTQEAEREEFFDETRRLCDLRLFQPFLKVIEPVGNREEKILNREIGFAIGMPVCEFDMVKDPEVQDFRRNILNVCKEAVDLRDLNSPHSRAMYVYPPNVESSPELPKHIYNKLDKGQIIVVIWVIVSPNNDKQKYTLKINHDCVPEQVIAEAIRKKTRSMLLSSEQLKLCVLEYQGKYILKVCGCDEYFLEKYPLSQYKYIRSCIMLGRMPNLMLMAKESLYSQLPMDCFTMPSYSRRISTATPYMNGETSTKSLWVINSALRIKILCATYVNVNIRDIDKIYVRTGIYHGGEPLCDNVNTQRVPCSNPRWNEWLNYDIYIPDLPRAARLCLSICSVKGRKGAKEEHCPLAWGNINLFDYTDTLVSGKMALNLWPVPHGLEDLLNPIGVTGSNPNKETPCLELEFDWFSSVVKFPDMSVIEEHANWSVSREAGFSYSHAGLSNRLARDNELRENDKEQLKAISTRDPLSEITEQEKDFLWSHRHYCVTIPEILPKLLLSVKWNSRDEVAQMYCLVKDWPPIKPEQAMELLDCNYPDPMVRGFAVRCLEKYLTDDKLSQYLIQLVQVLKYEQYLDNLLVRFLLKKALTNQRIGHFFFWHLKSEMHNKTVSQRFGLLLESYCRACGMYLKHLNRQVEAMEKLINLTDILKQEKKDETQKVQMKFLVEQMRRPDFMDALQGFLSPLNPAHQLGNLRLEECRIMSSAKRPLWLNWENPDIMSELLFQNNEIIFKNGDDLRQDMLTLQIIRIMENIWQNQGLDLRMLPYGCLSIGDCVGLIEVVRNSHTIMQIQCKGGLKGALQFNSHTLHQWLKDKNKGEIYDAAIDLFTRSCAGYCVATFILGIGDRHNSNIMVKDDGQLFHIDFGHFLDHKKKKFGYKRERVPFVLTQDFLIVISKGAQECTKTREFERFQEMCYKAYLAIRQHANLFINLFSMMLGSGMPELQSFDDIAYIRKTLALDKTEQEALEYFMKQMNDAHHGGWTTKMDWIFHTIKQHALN

Test [12] addresses Serine/threonine-protein phosphatase PP1-alpha catalytic subunit (Homo sapiens) (UniProt P62136). As to the kind of experiment: NVS_ENZ_hPPP1CA: NovaScreen (NVS) Enzymatic Assay for human Protein Phosphatase 1 Aatalytic subunit Alpha (PPP1CA) (AID 2283200). The gist of the method: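 Recombinant enzyme activity read by fluorescence with electrophoretic mobility shift separating substrate from product, 1.33 h after dosing; loss of signal vs DMSO baseline. Primary screen in duplicate at 25 uM; actives retested in concentration-response up to 50 uM.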

For test [13], the target named is human Phosphodiesterase 5 (PDE5), PDE5A (gene 8654) (UniProt O76074). In words: NVS_ENZ_hPDE5: NovaScreen (NVS) Enzymatic Assay for human Phosphodiesterase 5 (PDE5) (AID 2283194). In short, it runs like this: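 Recombinant human PDE5 with specific substrate, read 1 h after dosing by fluorescence with electrophoretic mobility-shift separation of substrate and product. Initial single-concentration duplicate screen at 25 uM, actives followed in concentration series; loss of activity versus DMSO.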

Values joined by “and” are separate entries in the source; they are usually repeats but may differ in a detail not shown here. Equal values may be shown once. Records with an inconclusive call do not appear. Active and inactive are the calls of the source. Rule for the calls: active = hit-call score of the fitted dose curve at least 0.9, where 1 is the maximum; inconclusive = response in the unintended direction; inactive = score below 0.9.

Sequence of human Phosphodiesterase 10 (PDE10), PDE10A (gene 10846) (Q9Y233 whole entry, looked up): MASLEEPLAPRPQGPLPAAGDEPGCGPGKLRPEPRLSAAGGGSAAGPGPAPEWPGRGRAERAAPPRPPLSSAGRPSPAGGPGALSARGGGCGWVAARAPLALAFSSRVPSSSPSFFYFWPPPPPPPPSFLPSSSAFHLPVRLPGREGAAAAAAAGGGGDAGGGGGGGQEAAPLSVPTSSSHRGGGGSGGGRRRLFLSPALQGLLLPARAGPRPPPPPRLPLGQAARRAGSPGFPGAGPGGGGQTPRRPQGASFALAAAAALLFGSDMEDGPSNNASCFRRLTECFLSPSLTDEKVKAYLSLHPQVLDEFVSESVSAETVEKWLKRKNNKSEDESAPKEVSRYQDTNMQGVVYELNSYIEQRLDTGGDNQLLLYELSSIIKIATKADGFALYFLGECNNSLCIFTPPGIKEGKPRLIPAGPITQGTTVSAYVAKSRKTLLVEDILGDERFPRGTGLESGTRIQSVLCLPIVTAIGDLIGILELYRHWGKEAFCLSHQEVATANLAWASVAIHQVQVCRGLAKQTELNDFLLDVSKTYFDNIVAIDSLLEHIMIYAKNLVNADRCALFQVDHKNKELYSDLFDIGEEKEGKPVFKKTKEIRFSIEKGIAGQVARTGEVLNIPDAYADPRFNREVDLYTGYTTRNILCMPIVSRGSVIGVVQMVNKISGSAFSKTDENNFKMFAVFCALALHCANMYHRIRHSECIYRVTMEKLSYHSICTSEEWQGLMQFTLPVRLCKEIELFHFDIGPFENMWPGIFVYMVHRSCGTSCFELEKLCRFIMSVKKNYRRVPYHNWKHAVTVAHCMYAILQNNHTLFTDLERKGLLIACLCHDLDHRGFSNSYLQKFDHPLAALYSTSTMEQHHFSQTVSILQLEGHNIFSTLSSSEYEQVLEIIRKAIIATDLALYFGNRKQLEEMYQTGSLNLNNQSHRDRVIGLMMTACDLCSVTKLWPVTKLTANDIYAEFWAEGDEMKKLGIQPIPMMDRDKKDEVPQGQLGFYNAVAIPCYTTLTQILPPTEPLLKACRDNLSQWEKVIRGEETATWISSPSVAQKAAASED
Sequence of human Matrix Metalloproteinase-9 (MMP9), MMP9 (gene 4318) (P14780 whole entry, looked up): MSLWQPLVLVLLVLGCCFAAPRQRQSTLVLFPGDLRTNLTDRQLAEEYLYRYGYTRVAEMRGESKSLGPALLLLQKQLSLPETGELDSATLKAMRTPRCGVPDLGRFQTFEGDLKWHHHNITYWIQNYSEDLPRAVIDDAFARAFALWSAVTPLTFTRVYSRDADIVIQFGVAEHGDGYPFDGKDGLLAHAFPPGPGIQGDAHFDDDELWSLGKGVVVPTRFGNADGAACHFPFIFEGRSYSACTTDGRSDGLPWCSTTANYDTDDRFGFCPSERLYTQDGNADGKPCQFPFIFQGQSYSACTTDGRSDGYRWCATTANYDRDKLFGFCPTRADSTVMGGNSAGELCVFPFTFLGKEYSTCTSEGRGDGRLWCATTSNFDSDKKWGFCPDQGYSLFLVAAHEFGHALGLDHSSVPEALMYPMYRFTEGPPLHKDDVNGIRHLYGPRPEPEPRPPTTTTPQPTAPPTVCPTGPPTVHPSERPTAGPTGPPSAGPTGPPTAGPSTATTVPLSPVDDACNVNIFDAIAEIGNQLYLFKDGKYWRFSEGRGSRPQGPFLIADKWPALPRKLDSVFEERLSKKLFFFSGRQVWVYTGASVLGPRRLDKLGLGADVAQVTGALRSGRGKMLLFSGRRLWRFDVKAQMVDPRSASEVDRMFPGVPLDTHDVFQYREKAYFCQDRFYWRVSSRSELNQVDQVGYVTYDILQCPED
Sequence of human Mitogen-Activated Protein Kinase 1 (MAPK 1), MAPK1 (gene 5594) (P28482 whole entry, looked up): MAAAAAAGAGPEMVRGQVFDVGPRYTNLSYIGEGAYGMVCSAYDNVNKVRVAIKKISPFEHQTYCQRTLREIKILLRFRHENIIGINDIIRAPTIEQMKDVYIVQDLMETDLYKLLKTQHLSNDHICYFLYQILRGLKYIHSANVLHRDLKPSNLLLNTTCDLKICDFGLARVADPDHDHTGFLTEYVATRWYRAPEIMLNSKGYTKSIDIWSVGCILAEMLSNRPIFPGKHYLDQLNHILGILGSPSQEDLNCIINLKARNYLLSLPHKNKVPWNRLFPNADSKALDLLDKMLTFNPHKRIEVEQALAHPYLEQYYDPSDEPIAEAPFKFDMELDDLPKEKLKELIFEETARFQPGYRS
Sequence of human MAP Kinase-Activated Protein Kinase 2 (MAPKAPK2), MAPKAPK2 (gene 9261) (P49137 whole entry, looked up): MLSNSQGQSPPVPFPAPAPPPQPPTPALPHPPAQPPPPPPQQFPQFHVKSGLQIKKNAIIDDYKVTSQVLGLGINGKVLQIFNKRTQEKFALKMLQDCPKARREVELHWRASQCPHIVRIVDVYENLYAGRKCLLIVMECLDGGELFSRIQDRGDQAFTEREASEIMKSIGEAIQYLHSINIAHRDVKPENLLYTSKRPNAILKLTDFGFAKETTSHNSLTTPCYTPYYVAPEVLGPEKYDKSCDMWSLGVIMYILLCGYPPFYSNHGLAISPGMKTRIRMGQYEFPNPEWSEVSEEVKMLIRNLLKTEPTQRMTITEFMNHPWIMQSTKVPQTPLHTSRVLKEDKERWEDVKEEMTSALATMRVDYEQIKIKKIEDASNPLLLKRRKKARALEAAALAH
Sequence of Mitogen-activated protein kinase 3 (Homo sapiens) (P27361 whole entry, looked up): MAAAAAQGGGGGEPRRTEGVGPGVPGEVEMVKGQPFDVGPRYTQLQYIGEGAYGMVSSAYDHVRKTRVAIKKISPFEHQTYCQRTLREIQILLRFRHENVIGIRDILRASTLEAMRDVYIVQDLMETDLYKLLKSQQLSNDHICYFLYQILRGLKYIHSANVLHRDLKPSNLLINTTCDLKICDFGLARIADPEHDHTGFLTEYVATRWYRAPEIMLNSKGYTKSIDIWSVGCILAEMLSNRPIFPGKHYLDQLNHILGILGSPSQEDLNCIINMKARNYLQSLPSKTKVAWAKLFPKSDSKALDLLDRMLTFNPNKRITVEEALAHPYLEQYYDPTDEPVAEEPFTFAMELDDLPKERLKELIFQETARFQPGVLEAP
Sequence of human p21 Activated Kinase 4 (PAK4), PAK4 (gene 10298) (O96013 whole entry, looked up): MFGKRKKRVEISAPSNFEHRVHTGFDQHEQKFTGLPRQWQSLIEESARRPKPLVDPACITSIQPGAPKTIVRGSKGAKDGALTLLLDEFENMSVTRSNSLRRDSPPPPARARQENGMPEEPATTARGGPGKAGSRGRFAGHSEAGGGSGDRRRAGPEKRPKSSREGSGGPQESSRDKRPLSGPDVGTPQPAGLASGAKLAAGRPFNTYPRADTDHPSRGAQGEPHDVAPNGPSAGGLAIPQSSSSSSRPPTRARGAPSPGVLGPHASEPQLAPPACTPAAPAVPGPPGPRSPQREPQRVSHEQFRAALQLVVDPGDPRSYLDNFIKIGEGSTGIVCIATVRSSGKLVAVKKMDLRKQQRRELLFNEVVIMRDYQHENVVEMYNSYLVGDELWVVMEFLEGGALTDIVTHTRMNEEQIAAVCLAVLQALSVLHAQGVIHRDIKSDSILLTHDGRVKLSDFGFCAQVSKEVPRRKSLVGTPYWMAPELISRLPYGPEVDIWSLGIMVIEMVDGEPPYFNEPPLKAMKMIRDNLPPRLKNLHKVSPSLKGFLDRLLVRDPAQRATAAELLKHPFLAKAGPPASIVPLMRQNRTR
Sequence of Serine/threonine-protein phosphatase PP1-alpha catalytic subunit (Homo sapiens) (P62136 whole entry, looked up): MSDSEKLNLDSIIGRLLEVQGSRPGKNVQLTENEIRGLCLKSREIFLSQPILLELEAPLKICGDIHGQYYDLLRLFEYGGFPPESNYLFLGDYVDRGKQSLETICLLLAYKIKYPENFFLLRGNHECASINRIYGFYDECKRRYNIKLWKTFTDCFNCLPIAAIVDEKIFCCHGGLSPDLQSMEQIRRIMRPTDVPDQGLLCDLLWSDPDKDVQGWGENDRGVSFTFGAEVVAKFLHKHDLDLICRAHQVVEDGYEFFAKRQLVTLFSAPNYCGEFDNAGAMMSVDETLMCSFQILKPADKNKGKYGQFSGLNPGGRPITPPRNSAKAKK

`O=C(N[C@H]1CN2CCC1CC2)c1ccc2c(c1)OCCO2`: the compound was called inactive in [1], in [2], in [3], in test [4], in test [5] and in [6]. Also, the result in test [7], in test [8] and in [9] was inactive.

Turning to `CCCCN(CCCC)C(=S)[S-].CCCCN(CCCC)C(=S)[S-].[Ni+2]`, in test [10], the AC50 is 12.5 µM (active). With `O=C1c2ccccc2C(=O)C1C(=O)C(c1ccccc1)c1ccc(Cl)cc1` (stereo not drawn), the compound was called inactive in [2]. In addition, the AC50 in test [11] was 16.8 µM (active). On to `BrCCCCBr`, for which the AC50 in test [10] is 15.3 µM (active); in [8], 4.81 µM (active). Regarding `C[N+](C)(C)Cc1ccccc1`, in test [10], the AC50 was 8.55 µM (active) and 5.15 µM (active). On to `CCOP(=O)(OCC)OC(=CCl)c1ccc(Cl)cc1Cl`, for which the AC50 in test [10] was 22.8 µM (active).

As for `O=C(O)CC(O)(CC(=O)O)C(=O)O`, in [1], the call was inactive.

`COc1ccccc1N`: the compound was called inactive in test [3] and in test [8]. In [12], the AC50 was 14.8 µM (active). Take `CC(C)(c1ccccc1)c1cc(-n2nc3ccccc3n2)c(O)c(C(C)(C)c2ccccc2)c1`: in test [10], the AC50 was 1.24 µM (active). Turning to `CC1(C)[C@H](C(=O)O[C@H](C#N)c2cccc(Oc3ccccc3)c2)[C@@H]1/C=C(\Cl)C(F)(F)F`, in test [10], the AC50 is 7.08 µM (active). The compound was classed as inactive in test [13] and in test [8]. For `COC(=O)Nc1cccc(OC(=O)Nc2cccc(C)c2)c1`, in [13], the result was inactive. In the case of `CCCCOP(=O)(CCCC)OCCCC`, in test [8], the compound was called inactive. For the compound `CCC(C)(C#N)N=NC(C)(C#N)CC` (stereo not drawn), the result in test [11] was inactive. Consider `O=c1oc2ccccc2c(O)c1C(CC(O)c1ccc(-c2ccc(Br)cc2)cc1)c1ccccc1` (stereo not drawn), for which the AC50 was 0.436 µM (active) in test [10] and 5.19 µM (active) in test [11]. The outcome in [8] was inactive. `Cc1cc(C(C)(C)c2ccc(O)c(C)c2)ccc1O`: the AC50 in [11] was 5.25 µM (active). Take `C=CCCl`: the compound was called inactive in [11]. Turning to `CC(C)(C)c1ccc(CCOc2ncnc3ccccc23)cc1`, the compound was called inactive in test [8].

On to `Oc1ccc(Cc2ccc(O)cc2)cc1`, for which the call in test [8] and in [11] was inactive. For the compound `Nc1ccc(N)cc1`, in [8], the AC50 was 2.5 µM (active). For the compound `CN(CCCC(O)c1cccnc1)N=O` (stereo not drawn), the AC50 in test [8] was 35.5 µM (active).

For `CCOP(=O)(OCC)SCCSCC`, the compound was called inactive in test [8]. With `O=C(O)C1(c2ccc3c(c2)OC[C@H](Cc2ccc(-c4ccccc4)cc2)[C@H]3O)CCCC1`, in test [11], the outcome was inactive. Turning to `O=[N+]([O-])c1ccc(Nc2ccccc2)cc1`, the compound was classed as inactive in test [8] and in [11]. Take `CCOC(=O)CCN(SN(C)C(=O)Oc1cccc2c1OC(C)(C)C2)C(C)C`: the AC50 in test [10] was 3.66 µM (active). In addition, the compound was called inactive in [11].

Turning to `Oc1c(Cl)cc(Cl)cc1Cl`, in [13], the compound was classed as inactive. Take `Nc1c(Oc2ccccc2)cc(O)c2c1C(=O)c1ccccc1C2=O`: the AC50 in [11] was 3.26 µM (active). In the case of `CC(C)[N+](=O)[O-]`, the compound was classed as inactive in test [8] and in [11]. On to `N#Cc1ccccc1Cl`, for which the call in [8] was inactive.

With `C=CC(=O)NC(C)(C)CC(C)=O`, in [11], the outcome was inactive. Take `CC[N+](CC)(CC)CC`: the compound was classed as inactive in test [11].

Take `CC1CC(=O)O1` (stereo not drawn): in test [8], the compound was called inactive. With `Nc1nc(N)nc(Cl)n1`, the compound was called inactive in [11]. As to `c1ccc2sc(SNC3CCCCC3)nc2c1`, the compound was classed as inactive in [8].

By AC50 is commonly meant the concentration giving half of the maximal activity seen.

The values are drawn from PubChem BioAssay (EPA / NIEHS).
